Sampled rows, rich in hits. Any-hit rate of the full collection: about 5%.
CHT allo act: allosterically activates the human high affinity choline transporter. 310,000 tested, 0.49% active. Q9GZV3. B-score at 10 µM. AID 488977. CHT-expressing cells, membrane potential dye, choline EC20; active compounds read high; LV-AA mutant CHT in HEK293 cells;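 active = initial fluorescence not abnormally high and integrated response B-score, plate-corrected, over 3 SD above library mean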
PREPL inh: inhibits the human prolyl oligopeptidase-like enzyme | 320,000 tested, 0.68% active | AID 2751 | inhibition, % at 5.96 µM | recombinant PREPL, fluorescence polarization activity-based probe; in the data active = inhibition above about 43%
ALR inh: blocks human ALR sulfhydryl oxidase activity | P55789 | purified ALR, DTT oxidation, H2O2 HRP-luminol luminescence | inhibition, % (concentration not given with the values) | 290,000 tested, 3.8% active | AID 485317;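 active = mean replicate inhibition above about 79%, with every replicate also reaching it, limit read from the data; inconclusive = only one of the two criteria met; inactive = mean below limit and not every replicate reaching it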
Target sequence (P55789 whole entry, looked up): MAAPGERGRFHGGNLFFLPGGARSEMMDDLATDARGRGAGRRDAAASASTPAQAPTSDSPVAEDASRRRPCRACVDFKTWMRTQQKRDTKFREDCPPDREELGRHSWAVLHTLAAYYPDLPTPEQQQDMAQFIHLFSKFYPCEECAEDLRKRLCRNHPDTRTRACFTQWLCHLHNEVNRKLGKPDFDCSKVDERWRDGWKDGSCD
AI-2 QS mod: Vibrio harveyi AI-2 quorum sensing modulation; Vibrio harveyi JMH597 AI-2 luminescence/OD600 ratio, 9 h; active compounds read low; strain lacks LuxN and CqsS sensors; 0 = neutral-control median; activity change, % at 7.5 µM; 300,000 tested, 0.4% active; AID 2094; in the data active = activity change below about -75%, passing the limit was not always enough; inconclusive = no clear call, values can overlap the other calls;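 note: luminescence divided by OD600 gain over 9 h not by final OD600 alone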
CHT inh: inhibits the human high affinity choline transporter; Q9GZV3; B-score at 10 µM; CHT-expressing cells, membrane potential dye, choline response; active compounds read low; 310,000 tested, 0.86% active;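 active = B-score over 3 SD under the library average, and starting fluorescence ratio not unusually high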;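 note: choline stimulus applied at its EC90 after an EC20 pre-addition; B-score computed on integrated fluorescence ratio after choline addition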
Each line names hits and unclear results; the compound was inactive in the other large screens.

O=C(Cn1cc(C(=S)N2CCOCC2)c2ccccc21)N1CCOCC1	none
COC(=O)[C@H](Cc1ccccc1)NC(=O)N1CCN(c2ccccc2)CC1	ALR inh 85
CCc1cc(-c2[nH]ncc2-c2ccc3c(c2)OCO3)c(O)cc1O	none
O=C(COC(=O)c1ccccc1)NCc1ccco1	none
CCCC(=O)Nc1c2c(nn1-c1ccc(OC)cc1)CS(=O)(=O)C2	none
CNc1c(N)c(=O)oc2ccccc12	ALR inh 93
COc1cc(CCC(=O)NCCc2ccc(F)cc2)cc(OC)c1OC	none
CNc1nc(N)c(C(=O)C23CC4CC(CC(C4)C2)C3)s1	ALR inh 98
Cc1ccc(NC(=O)c2oc3ccc(S(=O)(=O)N4CCOCC4)cc3c2C)cc1C	none (no result: ALR inh)
COc1cc(OC)c(C2SCCS2)c(OC)c1	ALR inh 99
Cc1ccccc1[C@@H](NC(=O)OC(C)(C)C)C(=O)OC(C)(C)C	none (no result: CHT allo act, AI-2 QS mod, CHT inh)
O=C(N/N=C/c1cccnc1)c1cc(O)c(O)c(O)c1	ALR inh 97.4
O=C(CSc1n[nH]c(=O)[nH]c1=O)Nc1ccc(SC(F)F)cc1	ALR inh 99 (no result: CHT allo act, AI-2 QS mod, CHT inh)
COc1cccc(/C=N/NC(=O)c2ccc([N+](=O)[O-])cc2Cl)c1O	none
N#CCC(=O)Nc1ccc(C(=O)OCC(=O)NC(=O)NCc2ccco2)cc1	ALR inh 98 (no result: CHT allo act, AI-2 QS mod, CHT inh)
O=C(CN1C(=O)NC2(CCCCC2)C1=O)Nc1ccc(N2CCCCC2)cc1	ALR inh 93 (no result: CHT allo act, AI-2 QS mod, CHT inh)
Cc1ccccc1CN(c1ccc(C(=O)NCc2cccnc2)cc1)S(C)(=O)=O	ALR inh 96
CC(=O)c1cccc(NC(=O)/C(=C/c2ccncc2)NC(=O)c2ccccc2)c1	none
Cn1c(=O)c2ncn(CC(=O)N=Nc3c(O)[nH]c4ccccc34)c2n(C)c1=O	none
CCOC(=O)c1c(-c2ccc(OC)cc2)csc1NC(=O)CCN1CCOCC1	none
Cc1ccc(N2C(=O)CSC2c2ccc3c(c2)OCO3)cc1 (stereo not given)	ALR inh 99
Nc1ccccc1Nc1cc(-c2cccc(Cl)c2)nn1-c1ccccc1	none
COc1cc(/C=C/CN2CCC(CO)(CC3CCCCO3)CC2)ccc1O (stereo not given)	ALR inh 92
Cc1cccc(-n2c(C)n[nH]c2=S)c1	none
CC1CN(S(=O)(=O)c2ccc(C(=O)Nc3nnc(-c4ccco4)o3)cc2)CC(C)O1 (stereo not given)	ALR inh 86.8
O=C(Cc1cccc(NC(=O)C2CCN(C(=O)c3ccccc3)CC2)c1)Nc1cccc(C(=O)N2CCCC2)c1	none (no result: CHT allo act, AI-2 QS mod, CHT inh)
N#Cc1cccnc1N1CCN(C(=O)c2ccco2)CC1	none
CC(=O)N1CCN(c2nnc(-c3ccccc3)c3ccccc23)CC1	none
CCOc1ccc(-c2nc(CSCC(=O)NCc3ccco3)c(C)o2)cc1	ALR inh 98
CN(c1ccccc1C(=O)N1CCN(c2ccccc2F)CC1)S(=O)(=O)c1ccccc1	none (no result: PREPL inh)
COC(=O)C(N)Cc1ccc(O)c(O)c1 (stereo not given)	ALR inh 99.2
COc1c(Cl)cc(C(=O)NN)cc1Cl	ALR inh 89
CCOC(=O)CSc1nc2sc3c(c2c(=O)n1-c1ccccc1)CCN(C(C)C)C3	ALR inh 99.6
O=C(O)Cn1cc(C(=S)N2CCOCC2)c2ccccc21	ALR inh 98
Cn1c(=Nc2ccc(N3CCOCC3)cc2)ccc2ccccc21	ALR inh 99
Oc1ccc(-c2nccc(-c3cccs3)n2)cc1	ALR inh 89
CNC(=O)C1CCN(S(=O)(=O)c2c(C)noc2/C=C/c2cccc(OC)c2)CC1	none
COc1cccc(/C=C2\CCC(C3CCCC3)C2=O)c1OC (stereo not given)	none
COc1ccc(-c2[nH]ncc2-c2ccc3c(c2)OCCO3)c(O)c1	ALR inh 92
O=C(Cn1cnc(S(=O)(=O)N2CCCCC2)c1)NCc1ccco1	none
CCCc1ccc(-c2cc(N)n[nH]2)cc1	ALR inh 98.9
CCc1ccc(-c2nc(CS(=O)CC(=O)NCc3ccco3)c(C)o2)cc1 (stereo not given)	ALR inh 99
O=C(NC(=S)Nc1ccccc1O)c1ccc(-c2ccc(Cl)cc2)o1	none
CCOc1ccc(NC(=O)CS(=O)CC(=O)NC2CCCc3ccccc32)cc1 (stereo not given)	none (no result: ALR inh)
c1ccc(-n2cnc3cc(NCc4ccccn4)ccc32)cc1	PREPL inh 55.0, ALR inh 99.6
NC1=NC(=O)/C(=C\c2ccc(O)c([N+](=O)[O-])c2)S1	none
CCCN1CCC(=O)N([C@H](CSc2ccc(OC)cc2)c2ccccc2)CC1	ALR inh 98
CCOc1c(Br)cc(C(N)=O)cc1OCc1ccccc1	ALR inh inconclusive
O=C(c1ccc(OCC2CCCO2)cc1)N1CCN(c2ccccc2)CC1 (stereo not given)	ALR inh 98
COc1ccccc1CN(Cc1nc2ccccc2c(=O)[nH]1)C(=O)Nc1cccc(C)c1	none
Cc1ccc(NCc2nc(SCC(=O)Nc3ccccc3)n[nH]2)cc1	none
CCOC(=O)c1ccc2[nH]c3c(c2c1)CCCC3	ALR inh 98.3
Cc1cc(NCc2ccccn2)ccc1Br	ALR inh 98.9
COc1ccc([C@H]2/C=C\CN(Cc3ccc(N(C)C)cc3)[C@@H](C)C(=O)N2Cc2ccc(F)cc2)cc1	ALR inh 98.2
COC(=O)c1ccc(C2C(C#N)=C(N)Oc3cc(O)ccc32)cc1 (stereo not given)	none
O=C(NCc1ccco1)c1ccc2c(c1)N(Cc1ccccc1)CCS2	ALR inh 98
OC(CN1c2ccccc2Sc2ccccc21)Cn1nnc2ccccc21 (stereo not given)	ALR inh 98.1
O=C(NCCCn1ccnc1)c1cc(-c2ccc(Cl)cc2)nc2ccccc12	none
COC(=O)CSCc1nc2ccccc2[nH]c1=O	ALR inh 99
O=C(NCc1ccccc1CN1CCCC1)c1ccc(Cl)c(N2CCCC2=O)c1	none (no result: CHT allo act, AI-2 QS mod, CHT inh)
O=C(NCc1ccco1)c1ccc([N+](=O)[O-])o1	AI-2 QS mod -165
O=C(Nc1ccc(F)c(Cl)c1)C1CCCN(C2=NS(=O)(=O)c3ccccc32)C1 (stereo not given)	none (no result: CHT allo act, ALR inh, AI-2 QS mod, CHT inh)
CN(Cc1cccc(Cl)c1Cl)C(=O)c1cccc(S(=O)(=O)N2CCN(Cc3ccccc3)CC2)c1	none
O=C(Nc1ccc(Cc2ccncc2)cc1)c1cc([N+](=O)[O-])ccc1N1CCOCC1	none (no result: ALR inh)
Cc1n[nH]c(C)c1Sc1ccccc1N	ALR inh 95.5
O=C(CCN1CCOCC1)NNC(=S)NC(=O)c1ccccc1	ALR inh 98.6
Cn1cnnc1SCC(=O)Nc1ccc(S(N)(=O)=O)cc1	ALR inh 94
CC(=O)Nc1ccc(NC(=O)CC2Nc3cccc4cccc(c34)NC2=O)cc1 (stereo not given)	ALR inh 85.7

Compound activity as filed in PubChem.
